Tests used:
[1] = target: Sphingosine kinase 1 (Homo sapiens) (UniProt Q9NYA1); conditions: at 1 µM;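 also: mean SPHK1 inhibition value reported from the GSK PKIS kinase panel screen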
[2] = target: T1, Sphingosine kinase 2 (Homo sapiens) (UniProt Q9NRA0); conditions: at 0.1 µM
T1 sequence (whole entry): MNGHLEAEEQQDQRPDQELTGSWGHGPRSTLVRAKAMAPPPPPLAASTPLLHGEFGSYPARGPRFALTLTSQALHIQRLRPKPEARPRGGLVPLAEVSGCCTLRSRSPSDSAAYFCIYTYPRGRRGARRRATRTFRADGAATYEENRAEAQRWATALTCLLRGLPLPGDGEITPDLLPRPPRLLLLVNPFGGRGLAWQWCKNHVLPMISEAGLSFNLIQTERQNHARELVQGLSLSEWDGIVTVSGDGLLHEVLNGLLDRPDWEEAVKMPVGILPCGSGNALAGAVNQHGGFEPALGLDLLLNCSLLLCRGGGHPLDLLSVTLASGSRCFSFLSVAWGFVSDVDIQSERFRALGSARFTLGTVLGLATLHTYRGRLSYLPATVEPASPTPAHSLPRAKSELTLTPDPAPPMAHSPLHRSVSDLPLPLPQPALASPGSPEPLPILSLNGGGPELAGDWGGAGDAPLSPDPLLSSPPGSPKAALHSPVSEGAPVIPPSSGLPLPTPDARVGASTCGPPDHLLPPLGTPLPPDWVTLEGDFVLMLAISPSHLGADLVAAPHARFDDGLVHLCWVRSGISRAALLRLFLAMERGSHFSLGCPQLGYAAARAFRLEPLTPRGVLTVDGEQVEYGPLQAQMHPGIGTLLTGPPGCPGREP

[3] = target: T1, Sphingosine kinase 2 (Homo sapiens); conditions: at 1 µM
[4] = target: Casein kinase II subunit alpha (Homo sapiens) (UniProt P68400); conditions: at 0.1 µM
Sequence of Casein kinase II subunit alpha (Homo sapiens) (P68400 whole entry, looked up): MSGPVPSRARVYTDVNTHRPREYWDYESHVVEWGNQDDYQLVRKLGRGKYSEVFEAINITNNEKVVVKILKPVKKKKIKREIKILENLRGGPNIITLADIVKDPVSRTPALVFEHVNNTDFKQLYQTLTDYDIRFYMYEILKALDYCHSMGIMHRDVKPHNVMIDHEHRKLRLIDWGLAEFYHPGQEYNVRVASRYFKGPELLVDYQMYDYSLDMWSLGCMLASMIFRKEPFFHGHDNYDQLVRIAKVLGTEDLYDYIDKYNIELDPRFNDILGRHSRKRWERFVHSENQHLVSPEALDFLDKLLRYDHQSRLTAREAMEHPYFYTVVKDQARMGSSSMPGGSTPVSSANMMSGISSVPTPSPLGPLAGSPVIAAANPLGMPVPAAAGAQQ

[5] = target: Casein kinase II subunit alpha (Homo sapiens) (UniProt P68400); conditions: at 1 µM
[6] = target: T2, Inhibitor of nuclear factor kappa-B kinase subunit alpha (Homo sapiens) (UniProt O15111); conditions: at 0.1 µM
T2 sequence (whole entry): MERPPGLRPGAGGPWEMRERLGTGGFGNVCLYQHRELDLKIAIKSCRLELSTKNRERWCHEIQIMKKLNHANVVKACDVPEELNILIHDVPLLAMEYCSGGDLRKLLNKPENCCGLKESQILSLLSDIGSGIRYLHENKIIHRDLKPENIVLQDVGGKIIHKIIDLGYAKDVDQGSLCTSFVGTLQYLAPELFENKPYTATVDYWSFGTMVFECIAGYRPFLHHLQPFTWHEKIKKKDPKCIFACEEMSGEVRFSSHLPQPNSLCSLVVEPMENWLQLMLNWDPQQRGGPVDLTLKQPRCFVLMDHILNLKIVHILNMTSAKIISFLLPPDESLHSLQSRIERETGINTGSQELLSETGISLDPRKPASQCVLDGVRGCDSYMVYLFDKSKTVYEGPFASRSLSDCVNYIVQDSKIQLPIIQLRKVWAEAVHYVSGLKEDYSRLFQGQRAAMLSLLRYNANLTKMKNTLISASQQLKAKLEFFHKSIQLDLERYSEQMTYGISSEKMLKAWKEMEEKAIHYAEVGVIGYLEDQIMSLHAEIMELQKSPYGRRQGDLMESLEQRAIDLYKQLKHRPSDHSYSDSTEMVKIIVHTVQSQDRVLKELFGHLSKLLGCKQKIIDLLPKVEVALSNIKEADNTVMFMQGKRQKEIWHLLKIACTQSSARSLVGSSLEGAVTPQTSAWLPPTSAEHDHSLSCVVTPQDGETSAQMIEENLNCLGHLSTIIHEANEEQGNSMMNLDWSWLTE

[7] = target: T2, Inhibitor of nuclear factor kappa-B kinase subunit alpha (Homo sapiens); conditions: at 1 µM
[8] = target: T3, Inhibitor of nuclear factor kappa-B kinase subunit beta (Homo sapiens) (UniProt O14920); conditions: at 0.1 µM
T3 sequence (whole entry): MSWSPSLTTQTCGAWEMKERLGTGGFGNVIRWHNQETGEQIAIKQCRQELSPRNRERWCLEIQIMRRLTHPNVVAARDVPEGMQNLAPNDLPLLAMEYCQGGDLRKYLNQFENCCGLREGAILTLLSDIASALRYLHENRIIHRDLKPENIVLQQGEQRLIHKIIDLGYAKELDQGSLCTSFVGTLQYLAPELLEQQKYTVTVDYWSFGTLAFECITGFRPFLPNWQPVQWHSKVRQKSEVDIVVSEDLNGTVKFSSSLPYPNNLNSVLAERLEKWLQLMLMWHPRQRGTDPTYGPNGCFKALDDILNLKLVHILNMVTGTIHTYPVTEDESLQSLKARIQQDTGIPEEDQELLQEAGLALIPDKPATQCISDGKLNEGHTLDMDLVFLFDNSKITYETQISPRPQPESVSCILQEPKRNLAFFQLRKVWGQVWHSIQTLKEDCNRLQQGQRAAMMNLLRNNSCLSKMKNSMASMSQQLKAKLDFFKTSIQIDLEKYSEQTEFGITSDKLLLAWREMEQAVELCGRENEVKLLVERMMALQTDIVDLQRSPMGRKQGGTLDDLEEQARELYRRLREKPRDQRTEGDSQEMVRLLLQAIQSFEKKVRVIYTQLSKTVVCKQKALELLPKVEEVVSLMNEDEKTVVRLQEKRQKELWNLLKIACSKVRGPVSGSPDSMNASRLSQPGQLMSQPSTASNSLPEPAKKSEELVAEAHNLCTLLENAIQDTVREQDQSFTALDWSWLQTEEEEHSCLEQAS

[9] = target: T3, Inhibitor of nuclear factor kappa-B kinase subunit beta (Homo sapiens); conditions: at 1 µM
[10] = target: T4, Inhibitor of nuclear factor kappa-B kinase subunit epsilon (Homo sapiens) (UniProt Q14164); conditions: at 0.1 µM
T4 sequence (whole entry): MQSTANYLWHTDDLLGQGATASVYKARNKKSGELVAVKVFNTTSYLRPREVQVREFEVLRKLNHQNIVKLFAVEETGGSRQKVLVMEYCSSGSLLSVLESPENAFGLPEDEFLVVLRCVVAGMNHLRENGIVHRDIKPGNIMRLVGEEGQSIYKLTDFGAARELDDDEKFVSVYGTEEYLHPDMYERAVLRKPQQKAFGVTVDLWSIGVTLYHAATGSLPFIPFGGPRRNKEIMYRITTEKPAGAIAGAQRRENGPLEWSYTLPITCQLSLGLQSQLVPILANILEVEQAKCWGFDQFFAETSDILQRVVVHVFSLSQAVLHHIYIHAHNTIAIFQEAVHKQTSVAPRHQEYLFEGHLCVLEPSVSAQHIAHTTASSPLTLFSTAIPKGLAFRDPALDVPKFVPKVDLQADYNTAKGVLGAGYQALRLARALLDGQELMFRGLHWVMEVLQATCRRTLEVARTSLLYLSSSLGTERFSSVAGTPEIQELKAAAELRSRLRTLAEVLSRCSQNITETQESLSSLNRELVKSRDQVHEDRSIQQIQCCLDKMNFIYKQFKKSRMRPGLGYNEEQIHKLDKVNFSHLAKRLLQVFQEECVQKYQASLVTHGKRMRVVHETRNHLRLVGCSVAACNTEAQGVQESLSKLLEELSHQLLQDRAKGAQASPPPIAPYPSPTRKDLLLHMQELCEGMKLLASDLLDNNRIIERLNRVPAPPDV

[11] = target: T4, Inhibitor of nuclear factor kappa-B kinase subunit epsilon (Homo sapiens); conditions: at 1 µM
[12] = target: T5, Serine/threonine-protein kinase Nek1 (Homo sapiens) (UniProt Q96PY6); conditions: at 0.1 µM
T5 sequence (whole entry): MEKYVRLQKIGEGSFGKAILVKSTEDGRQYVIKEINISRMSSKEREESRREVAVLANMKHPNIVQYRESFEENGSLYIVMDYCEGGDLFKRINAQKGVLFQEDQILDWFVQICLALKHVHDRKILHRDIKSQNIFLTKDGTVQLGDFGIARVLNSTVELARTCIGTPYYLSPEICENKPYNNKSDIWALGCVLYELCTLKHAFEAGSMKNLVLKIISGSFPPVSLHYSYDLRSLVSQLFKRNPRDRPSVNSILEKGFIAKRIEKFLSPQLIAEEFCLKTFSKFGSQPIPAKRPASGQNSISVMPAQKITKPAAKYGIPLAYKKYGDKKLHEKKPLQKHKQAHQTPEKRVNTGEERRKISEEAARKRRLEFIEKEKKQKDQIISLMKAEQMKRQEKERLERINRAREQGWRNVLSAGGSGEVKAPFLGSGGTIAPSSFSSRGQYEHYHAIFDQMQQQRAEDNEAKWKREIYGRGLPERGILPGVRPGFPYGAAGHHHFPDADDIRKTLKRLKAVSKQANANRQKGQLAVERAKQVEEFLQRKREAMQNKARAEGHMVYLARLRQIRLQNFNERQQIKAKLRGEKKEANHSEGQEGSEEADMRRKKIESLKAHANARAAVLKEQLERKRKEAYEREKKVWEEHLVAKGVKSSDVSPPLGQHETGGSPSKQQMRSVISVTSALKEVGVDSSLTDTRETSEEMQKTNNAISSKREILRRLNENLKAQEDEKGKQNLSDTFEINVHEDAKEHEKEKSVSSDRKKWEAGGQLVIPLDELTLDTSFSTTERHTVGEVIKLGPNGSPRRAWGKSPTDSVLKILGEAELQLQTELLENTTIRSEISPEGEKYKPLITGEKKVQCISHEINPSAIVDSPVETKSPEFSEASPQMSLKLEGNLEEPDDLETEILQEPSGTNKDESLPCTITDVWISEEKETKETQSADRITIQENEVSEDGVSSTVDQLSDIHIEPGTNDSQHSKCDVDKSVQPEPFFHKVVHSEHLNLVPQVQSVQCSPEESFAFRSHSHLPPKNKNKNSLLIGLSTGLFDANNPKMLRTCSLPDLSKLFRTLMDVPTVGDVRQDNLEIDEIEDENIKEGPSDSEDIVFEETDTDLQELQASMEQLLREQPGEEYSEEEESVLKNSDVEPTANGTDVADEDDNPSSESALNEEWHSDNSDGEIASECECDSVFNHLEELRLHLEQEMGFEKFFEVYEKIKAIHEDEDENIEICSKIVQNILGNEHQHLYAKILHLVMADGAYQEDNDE

[13] = target: T5, Serine/threonine-protein kinase Nek1 (Homo sapiens); conditions: at 1 µM
[14] = target: T6, Serine/threonine-protein kinase Nek2 (Homo sapiens) (UniProt P51955); conditions: at 0.1 µM
T6 sequence (whole entry): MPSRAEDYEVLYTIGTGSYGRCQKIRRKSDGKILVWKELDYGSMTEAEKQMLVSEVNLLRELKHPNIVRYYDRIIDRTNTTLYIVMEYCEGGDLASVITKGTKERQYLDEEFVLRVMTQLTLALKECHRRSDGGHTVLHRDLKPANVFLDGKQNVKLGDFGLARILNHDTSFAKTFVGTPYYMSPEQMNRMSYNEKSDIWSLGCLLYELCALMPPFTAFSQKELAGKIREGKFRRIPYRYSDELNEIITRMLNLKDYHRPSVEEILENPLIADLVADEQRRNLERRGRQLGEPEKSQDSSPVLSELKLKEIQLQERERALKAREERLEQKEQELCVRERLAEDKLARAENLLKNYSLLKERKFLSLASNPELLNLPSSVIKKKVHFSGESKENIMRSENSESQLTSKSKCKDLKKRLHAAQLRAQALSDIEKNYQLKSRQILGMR

[15] = target: T6, Serine/threonine-protein kinase Nek2 (Homo sapiens); conditions: at 1 µM
[16] = target: Serine/threonine-protein kinase Nek6 (Homo sapiens) (UniProt Q9HC98); conditions: at 0.1 µM
Sequence of Serine/threonine-protein kinase Nek6 (Homo sapiens) (Q9HC98 whole entry): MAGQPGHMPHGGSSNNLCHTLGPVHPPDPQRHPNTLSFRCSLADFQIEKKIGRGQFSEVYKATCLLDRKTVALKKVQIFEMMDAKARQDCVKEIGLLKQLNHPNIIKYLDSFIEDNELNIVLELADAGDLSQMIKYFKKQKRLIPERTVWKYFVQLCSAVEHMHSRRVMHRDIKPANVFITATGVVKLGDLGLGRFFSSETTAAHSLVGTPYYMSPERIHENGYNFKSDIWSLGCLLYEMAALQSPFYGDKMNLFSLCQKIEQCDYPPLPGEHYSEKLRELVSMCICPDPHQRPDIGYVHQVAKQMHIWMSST

[17] = target: Serine/threonine-protein kinase Nek6 (Homo sapiens) (UniProt Q9HC98); conditions: at 1 µM
[18] = target: Serine/threonine-protein kinase Nek7 (Homo sapiens) (UniProt Q8TDX7); conditions: at 0.1 µM
Sequence of Serine/threonine-protein kinase Nek7 (Homo sapiens) (Q8TDX7 whole entry, looked up): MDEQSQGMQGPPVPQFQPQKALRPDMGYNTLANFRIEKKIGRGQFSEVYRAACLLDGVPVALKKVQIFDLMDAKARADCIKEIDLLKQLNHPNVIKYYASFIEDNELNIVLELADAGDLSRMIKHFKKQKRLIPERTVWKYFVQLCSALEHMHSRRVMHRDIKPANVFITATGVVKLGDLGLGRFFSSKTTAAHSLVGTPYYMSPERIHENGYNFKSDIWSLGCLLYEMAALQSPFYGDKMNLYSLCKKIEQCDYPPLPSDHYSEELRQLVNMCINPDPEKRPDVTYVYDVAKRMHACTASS

[19] = target: Serine/threonine-protein kinase Nek7 (Homo sapiens) (UniProt Q8TDX7); conditions: at 1 µM
[20] = target: T7, Serine/threonine-protein kinase Nek9 (Homo sapiens) (UniProt Q8TD19); conditions: at 0.1 µM;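 also: reported value is the mean percent inhibition of NEK9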
T7 sequence (whole entry): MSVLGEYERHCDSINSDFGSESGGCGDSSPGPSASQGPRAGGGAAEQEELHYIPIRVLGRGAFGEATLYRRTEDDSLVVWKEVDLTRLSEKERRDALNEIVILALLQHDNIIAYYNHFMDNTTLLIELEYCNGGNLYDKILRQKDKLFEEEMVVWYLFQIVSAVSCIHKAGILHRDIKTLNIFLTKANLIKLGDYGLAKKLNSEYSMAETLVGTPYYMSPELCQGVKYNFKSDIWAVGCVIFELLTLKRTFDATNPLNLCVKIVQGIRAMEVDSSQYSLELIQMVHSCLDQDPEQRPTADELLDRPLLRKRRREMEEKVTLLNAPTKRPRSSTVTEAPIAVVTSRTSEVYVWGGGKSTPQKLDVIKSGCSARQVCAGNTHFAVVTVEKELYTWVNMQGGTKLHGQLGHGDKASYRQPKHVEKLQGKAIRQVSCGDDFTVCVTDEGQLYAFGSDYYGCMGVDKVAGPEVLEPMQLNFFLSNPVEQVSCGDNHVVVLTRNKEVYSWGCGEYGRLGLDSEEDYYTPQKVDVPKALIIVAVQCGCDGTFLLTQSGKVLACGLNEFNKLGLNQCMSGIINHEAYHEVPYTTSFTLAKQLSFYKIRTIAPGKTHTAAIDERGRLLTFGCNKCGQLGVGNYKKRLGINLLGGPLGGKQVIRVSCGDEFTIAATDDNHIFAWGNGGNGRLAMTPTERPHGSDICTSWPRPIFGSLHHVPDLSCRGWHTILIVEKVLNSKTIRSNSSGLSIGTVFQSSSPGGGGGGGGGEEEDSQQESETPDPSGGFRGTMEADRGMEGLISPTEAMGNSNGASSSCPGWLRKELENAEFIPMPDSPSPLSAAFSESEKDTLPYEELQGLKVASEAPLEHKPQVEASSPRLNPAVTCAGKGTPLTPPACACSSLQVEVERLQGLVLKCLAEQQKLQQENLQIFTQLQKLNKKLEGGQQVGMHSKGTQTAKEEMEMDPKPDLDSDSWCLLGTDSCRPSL

Sequence of Sphingosine kinase 1 (Homo sapiens) (Q9NYA1 whole entry): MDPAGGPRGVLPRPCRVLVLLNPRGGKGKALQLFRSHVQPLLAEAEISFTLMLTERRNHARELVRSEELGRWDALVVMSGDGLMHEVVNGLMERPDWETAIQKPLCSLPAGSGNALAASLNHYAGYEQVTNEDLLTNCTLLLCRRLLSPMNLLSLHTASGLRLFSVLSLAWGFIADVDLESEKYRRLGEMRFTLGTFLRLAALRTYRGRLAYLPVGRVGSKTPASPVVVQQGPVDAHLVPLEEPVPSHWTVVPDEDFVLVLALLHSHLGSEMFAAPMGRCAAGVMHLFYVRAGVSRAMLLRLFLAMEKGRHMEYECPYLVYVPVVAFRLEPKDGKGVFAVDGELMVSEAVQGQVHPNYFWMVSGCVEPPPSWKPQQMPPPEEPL

Structure (SMILES)	inhibition [1]	inhibition [2]	inhibition [3]	inhibition [4]	inhibition [5]	inhibition [6]	inhibition [7]	inhibition [8]	inhibition [9]	inhibition [10]	inhibition [11]	inhibition [12]	inhibition [13]	inhibition [14]	inhibition [15]	inhibition [16]	inhibition [17]	inhibition [18]	inhibition [19]	inhibition [20]
CN1CCC(n2cnc(-c3ccc(F)cc3)c2-c2ccnc(NCCO)n2)CC1	-1.28%	0.37%	-1.92%	4.78%	13.2%	2.6%	6.82%	5.84%	6.36%	7.53%	9.51%	2.52%	3.44%	5.2%	5.72%	3.54%	5.15%	2.96%	3.39%	5.09%
CCN1CCC(C(=O)Nc2n[nH]c3nnc(-c4cccc(F)c4F)cc23)CC1	4.91%	-2.69%	-1.5%	5.2%	-0.24%	-3.04%	3.59%	-4.76%	-2.63%	-2.1%	-0.18%	-1.35%	-0.79%	-0.66%	-0.65%	1.25%	-1.06%	-0.06%	-1.15%	4.77%

Reference: ChEMBL document CHEMBL1961873, “Compounds: GSK PKIS; Assays: Nanosyn kinase panel” (2012)
